PLK1 PBD inh: blocks phosphopeptide binding to human PLK1 polo-box domain. P53350. Plk1 PBD binding of FITC phosphopeptide, fluorescence polarization. Potency, µM, for the others: max response, negative = inhibition, most hits filed as inhibitors. 2.8% of 360,000 active. AID 720504; also: series mostly up to about 57 µM; nearly all actives have a fitted effect of over 65% in size
Target sequence (P53350 whole entry, looked up, the tested form may be a part): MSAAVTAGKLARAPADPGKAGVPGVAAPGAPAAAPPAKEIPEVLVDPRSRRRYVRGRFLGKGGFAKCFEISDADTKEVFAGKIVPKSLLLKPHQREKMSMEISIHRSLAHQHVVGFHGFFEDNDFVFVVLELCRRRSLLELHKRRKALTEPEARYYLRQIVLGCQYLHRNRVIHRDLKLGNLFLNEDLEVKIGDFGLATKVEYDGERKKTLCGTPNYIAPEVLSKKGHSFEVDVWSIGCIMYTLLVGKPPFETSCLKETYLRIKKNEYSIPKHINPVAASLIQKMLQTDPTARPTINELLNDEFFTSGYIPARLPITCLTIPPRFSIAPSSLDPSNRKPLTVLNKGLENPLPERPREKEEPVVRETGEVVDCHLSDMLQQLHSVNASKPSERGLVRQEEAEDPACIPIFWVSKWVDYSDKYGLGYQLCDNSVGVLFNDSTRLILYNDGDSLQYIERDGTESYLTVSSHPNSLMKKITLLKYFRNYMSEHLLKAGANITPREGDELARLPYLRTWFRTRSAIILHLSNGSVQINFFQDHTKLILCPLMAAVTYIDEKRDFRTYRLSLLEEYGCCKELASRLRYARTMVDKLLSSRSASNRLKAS
VDR inh: blocks the human vitamin D receptor | P11473 | VDR-SRC2-3 peptide fluorescence polarization, 2 h | Potency, µM, without a hit: max response, negative = inhibition, actives largely listed as inhibitors | 0.93% of 400,000 active
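Signal is fluorescence polarization, reporting how far test compounds block the interaction of VDR with the SRC2-3 coregulator peptide after a 2 h room-temperature incubation.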
Tau ThT inhib: inhibitors of human tau fibril formation, thioflavin T binding; P10636; recombinant tau K18 P301L, heparin-induced fibrillization, ThT fluorescence; Potency, µM (series often up to 57.4 µM), without a hit: at the highest dose activity, negative = inhibition, actives largely listed as inhibitors; 2.1% of 270,000 active; also: nearly all actives have a fitted effect of over 55% in size
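Recombinant human tau K18 fragment […] carrying P301L, 15 uM unlabeled plus 0.24 uM Alexa 594-labeled, was fibrillized with 20 uM heparin in 100 mM sodium acetate pH 7 for 6 hr at 37 C; 30 uM ThT fluorescence read after 1 hr.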
Tau fibril FP: tau fibrillization inhibition (FP); 0.39% of 280,000 active; K18 P301L tau heparin fibrillization, Alexa594 FP, 6 h; Potency, µM (titrated, usually from 57.7 µM), inactives show at the highest dose activity, negative = inhibition, most hits filed as inhibitors; P10636; also: nearly all actives have a fitted effect of over 55% in size
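FP of Alexa 594-tau after heparin (20 uM) induction. Substrate: human K18 P301L, 15 uM unlabeled, 0.24 uM labeled. Buffer 100 mM sodium acetate pH 7. 6 hr, 37 C.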
Sfp inh: blocks B. subtilis Sfp PPTase activity; Potency, µM, without a hit: largest response in the series, negative = inhibition, actives largely listed as inhibitors; Biochemical Sfp PPTase activity, qHTS; 3.5% of 310,000 active; Q9F4F7;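 also: the enzyme is Sfp with the accession as filed and its product quenches rhodamine fluorescence; 0% = enzyme reaction without inhibitor and -100% = no enzyme wells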
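Fluorescence-quenching assay: 15 nM Sfp-PPTase preincubated 15 min at room temperature with compound, then 5 uM rhodamine-CoA and 12.5 uM BHQ-2-labelled YbbR peptide added. Fluorescence (ex 525/em 598 nm) read at start and after 30 min; difference gives rate.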
Tau fluor cs: counter-screen for tau fibril formation inhibitors | AID 1463 | 0.93% of 280,000 active | tau K18 P301L (four-repeat tau fragment) Alexa594 fluorescence, heparin fibrillization | Potency, µM (highest dose often 57.7 µM), without a hit: at the top dose activity change, negative = decrease; also: nearly all actives have a fitted effect of over 55% in size
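Human K18 P301L tau (15 uM unlabeled plus 0.24 uM Alexa 594-labeled, final) in 100 mM sodium acetate pH 7 was mixed with compound and 20 uM heparin and incubated 6 hr at 37 C.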
* marks the source's active call; other numbers are inactive results; ? = inconclusive; / = no result given; [ ] = dose if it differs, or a comment. Compounds with a hit are over-represented: about 6% of the library has one in this group of screens. Calls follow the shape of the dose curve; as a rule, active = well fitted curve in the direction sought with a large enough effect; inconclusive = small, poorly fitted or top-dose-only effect, or another doubt; inactive = no such curve, though single readings can be large; an effect the other way counts as inactive or inconclusive. Unless noted, % is scaled to controls: 0 for no effect and ±100 for the full control effect; potency is read from the fitted curve at half-maximal effect.

SMILES	PLK1 PBD inh	VDR inh	Tau ThT inhib	Tau fibril FP	Sfp inh	Tau fluor cs
COc1ccc2cc(C(=O)CS(=O)(=O)c3ccccc3)c(=O)oc2c1	-18%	-9%	/	/	7%	/
COC(=O)c1ccc(/C=C/C(=O)c2cccc(OC)c2)cc1	-18%	22µM*	?	?	?	1%
CCCCn1c(SCC(=O)NCc2ccccc2)nc2ccc(N3CCOCC3)cc2c1=O	-20%	-15%	-14%	8%	-29%	-9%
Clc1cccc(-c2nn3c(COc4ccccc4)nnc3s2)c1	/	/	-8%	-1%	12%	-2%
Cc1ccc(-c2nn3c(-c4ccccc4)nnc3o2)cc1	-6%	/	/	/	/	/
COc1cccc(/C=N/NC(=O)C(C)n2nnc3ccccc32)c1 (stereo not given)	19µM*	?	1%	-4%	-1%	-4%
O=C(C=Cc1ccccc1)c1ccc([N+](=O)[O-])cc1	-21%	10µM*	/	/	/	/
COc1cccc(C=NCCCN=Cc2cccc(OC)c2O)c1O	-16%	136%	/	/	3%	/
CCOc1cc(/C=C2/SC(=S)N(CC(=O)O)C2=O)ccc1OC(=O)c1cccs1	?	?	?	2%	4.5µM*	9%
COc1ccc(C2CC(=O)N3CN(c4ccccc4F)CSC3=C2C#N)cc1OC (stereo not given)	30µM*	32µM*	28µM*	?	8.9µM*	-24%
CC1=C(SCCC#N)S/C(=C2\SC(C)=C(SCCC#N)S2)S1	12µM*	-100%	7.9µM*	?	7.9µM*	?
COc1cc(C(=O)NC(=S)Nc2cccc3nc(C)ccc23)cc(OC)c1OC	0%	13%	-3%	-4%	-5%	-3%
Cc1ccc2c(CNCc3ccc(C)o3)c(C(=O)O)n(Cc3ccccc3C)c2c1	/	-8%	-9%	4%	/	-9%
Cc1cc(NC(=O)CS(=O)c2cn(Cc3cccc(Cl)c3)c3ccccc23)no1 (stereo not given)	-4%	/	/	/	/	/
C/C(CC(=O)Nc1ccc(Cl)cc1Cl)=N\NC(N)=S	-6%	-24%	-10%	5%	10%	-16%
O=C(O)c1ccc(SCc2ccccc2)nc1	-2%	-18%	/	/	/	/
COc1ccc(-c2noc(CSCC(=O)Nc3ccc(C)cc3Br)n2)cc1OC	/	7%	?	7%	/	-20%
Cc1ccccc1N/C(=N/S(=O)(=O)c1ccccc1)c1ccc(F)cc1	38µM*	-16%	-1%	-2%	-10%	-5%
Cc1cc(C)cc(Nc2cc(C(=O)NCCCN(Cc3ccccc3)C(C)C)c3ccccc3n2)c1	/	-6%	-16%	?	/	2.8µM*[quencher]
COc1cc2c(cc1[N+](=O)[O-])-c1ccc([N+](=O)[O-])cc1C2=NNC(N)=S	9.5µM*	/	/	/	/	/
C=CCOC(=O)/C=C/C(=O)NC(N)=O	?	?	/	15%[11.6 µM]	20µM*	?
CCN(CC)C(=O)[C@H]1C[C@H](CC(=O)NCCCOC)C(=O)N2CCc3c([nH]c4cc(CCC(=O)N(C)C)ccc34)[C@]12C	-7%	-17%	/	/	/	/
CCOc1ccc(CNC(=O)c2cccc(NC(=O)N3CCSc4ncccc43)c2)cc1OC	/	10%	3%	-8%	/	-6%
O=C(c1ccc2c(c1)N(Cc1ccccc1)C(=O)c1ccccc1S2(=O)=O)N1CCN(c2ccccc2)CC1	/	-7%	-4%	6%	/	-26%
Cc1ccc(C(=O)OCn2ncc(Cl)c(Cl)c2=O)cc1	?	?	4%	6%	?	2%
SMILES	PLK1 PBD inh	VDR inh	Tau ThT inhib	Tau fibril FP	Sfp inh	Tau fluor cs
NC(=S)N/N=C/c1ccc(-c2ccc([N+](=O)[O-])cc2)o1	24µM*	?	7.9µM*	?	3.5µM*	?
Cc1ccc(SC(CC(=O)c2ccc(C)cc2)C(=O)O)cc1 (stereo not given)	?	20µM*	?	-14%	11µM*	-9%
CCn1c(C)c(C(C)=O)c(N2CCN(c3cccc(Cl)c3)CC2)nc1=S	-9%	1%	?	-6%	-15%	-20%
COc1ccc(Nc2cc(C(=O)NCCCN3CCN(c4ccc(OC)cc4)CC3)c3ccccc3n2)cc1	/	14%	14µM*	-2%	/	4µM*[quencher]
COc1ccc2nc(-c3ccco3)c(-c3ccco3)nc2c1	?	?	4.5µM*	?	7.1µM*	7.9µM*[quencher]
CCOc1cccc(NC(=O)/C(C#N)=C\c2cccnc2)c1	19µM*	?	-13%	-2%	14%	-14%
COc1ccccc1-c1cn[nH]c1-c1ccc(OCc2ccc(F)cc2)cc1O	-5%	-7%	-10%	?	22%	10µM*[quencher]
COc1ccc(OC)c(CN2CCN(C(=O)c3ccc(S(=O)(=O)Nc4ccccc4F)cc3)CC2)c1	-15%	9%	/	/	/	/
Cc1cc(C(=O)NC(Cc2c[nH]c3ccccc23)C(=O)O)c(C)o1 (stereo not given)	0%	-6%	/	/	12%	/
CCOC(=O)c1c2c(c(=S)n(-c3ccccc3)c1N)CCC2	-8%	-4%	25µM*	?	13µM*	?
CSCCOC(=O)C1=C(C)Nc2ccc(C)cc2S1	19µM*	?	?	10%	50µM*	?
CCCOC(=O)c1ccc(Oc2cn[nH]c2-c2ccc(OCC(=O)NN)cc2O)cc1	-4%	-1%	-6%	6%	17%	28µM*[quencher]
COc1ccc(OC)c(Nc2nc(-c3sc(N)nc3C)cs2)c1	?	9%	11µM*	-9%	8.9µM*	14µM*[quencher]
CCC1Oc2ccc(C)cc2N(CC(=O)NCc2ccc(F)cc2)C1=O (stereo not given)	/	-2%	-3%	-2%	/	-15%
CCOc1ccc(N/C=C/C(=O)c2ccc(C)cc2)c([N+](=O)[O-])c1	-9%	6%	1.1µM*	-3%	20%	-21%
O=C(O)CN1C(=O)/C(=C2\SC(=S)N(C(Cc3ccccc3)C(=O)O)C2=O)c2ccccc21 (stereo not given)	-15%	3%	/	/	7%	/
O=[N+]([O-])c1ccc(S(=O)(=O)c2ccccc2)nc1	5.3µM*	40µM*	/	/	50µM*	/
Cc1cc(=O)[nH]c(SCC(=O)O)c1C#N	-3%	-2%	-1%	-4%	15%	-6%
COc1ccc(/C(C)=N/N=C2/NC(=O)CC(C(=O)O)S2)cc1 (stereo not given)	12µM*	?	2%	-5%	5%	1%
Cc1ccc(C)c(NC(=O)CN(C)C(=O)C2=NNC(=O)CC2)c1	2%	-10%	/	/	/	/
CSc1n[nH]c2nc3c(c(=O)n12)C1(CCCCC1)Cc1ccccc1-3	24µM*	-24%	-25%	8%	18µM*	?
COc1ccc(NCc2cc3cc(OC)ccc3[nH]c2=O)cc1	-12%	-18%	7.9µM*	-4%	-3%	-25%
NC(=S)Nc1nc2ccccc2s1	-13%	-5%	-11%	?	50µM*	-19%
